Here are results for 65 compounds from PubChem BioAssay AID1259415 (National Center for Advancing Translational Sciences (NCATS), 2018).

SMILES strings stand for the structures. Values joined by “and” are separate entries in the source; they are usually repeats but may differ in a detail not shown here. Equal entries are not always repeated. About 18,000 (4.4%) of roughly 410,000 compounds were called active. Inconclusive results (about 7%) are left out. No stated cut-off is given here; in the data, active means activity change below about -60%; inconclusive means no clear call, values can overlap the other calls; inactive means above about -39%. This excerpt belongs to a sample that is enriched for actives.
On the % scale 0 is the no-effect control and ±100 the full control effect.

This test can be described thus: qHTS Assay for inhibitors of the human cytomegalovirus (HCMV). The settings on record: HFF cells, HCMV-luciferase reporter, 72 h; at 57.5 µM; hits give low values. Put shortly: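 Luciferase read-out from HCMV-luciferase-infected HFFs (MOI 1 PFU/cell) 72 h post infection at 37C; compounds added after 16 h cell attachment; activity normalized between buffer-only basal and Salinomycin (10uM) inhibitor controls.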
(In general: Quantitative high-throughput screening tests each substance at several concentrations.)
Consider `O=S(=O)(NCCc1ccc(F)cc1)c1cccc2cccnc12`, for which the activity change, negative = inhibition is -31.1% (inactive). Take `COc1ccc(N2CCC(CNC(=S)Nc3c(C)cccc3C)C2)cc1` (stereo not given): the activity change, negative = inhibition was 0% (inactive). Next, `COc1ccc(-n2ccn(CC(=O)Nc3ccc(C)c(C)c3)c(=O)c2=O)cc1OC`: -20.8% (inactive); `CC1=C(C(=O)OC(C)(C)C)C(c2ccc(Br)cc2)NC(=O)N1CCCC(=O)O` (stereo not given): -18.5% (inactive); `CCOc1ccccc1NC(=O)Cn1c(=O)n(Cc2ccccc2)c(=O)c2c(C)c(C(=O)N(C)C)sc21`: -19.6% (inactive).

For the compound `CCCN1CCN(CCCNC(=O)Cn2nc(CC)n3c(cc4occc43)c2=O)CC1`, the activity change, negative = inhibition is 35.8% (inactive). In the case of `COc1ccc2c(c1)Cc1sc(NC(=O)c3ccccc3Br)nc1-2`, the activity change, negative = inhibition is -70.4% (active).

Turning to `Cc1cccc(NC(=S)N2CCC(C(=O)c3ccc(F)cc3)CC2)c1`, the activity change, negative = inhibition was 15% (inactive). With `CCOC(=O)c1c(NC(=O)COC(=O)c2ccc(S(=O)(=O)C(F)F)cc2)sc(C(=O)N(C)C)c1C`, the activity change, negative = inhibition is 6.79% (inactive). With `O=C(OCCOc1ccccc1F)c1cc(S(=O)(=O)N2CCOCC2)ccc1F` the figure was -18% (inactive); with `Cc1ccc(-n2c(SCC(=O)NCCC3=CCCCC3)nc3n[nH]c(C)c3c2=N)cc1Cl`, -93.6% (active). With `CCCOc1ccc(Cc2c(O)nc(SC)[nH]c2=O)cc1C` the figure was 15.7% (inactive); with `O=C(CSc1oc(-c2ccco2)nc1S(=O)(=O)c1ccc(Cl)cc1)c1ccccc1`, -0.0708% (inactive). Regarding `COc1ccc(Cn2c(=S)[nH]c3cc(C(=O)NCCCN4CCOCC4)ccc3c2=O)cc1`, the activity change, negative = inhibition was -65.2% (active).

As for `CCCOC(=O)c1c(NC(=O)c2cc3nc(-c4ccc(OC)cc4)cc(C(F)(F)F)n3n2)sc2c1CCCC2`, the activity change, negative = inhibition is -2.77% (inactive).

As to `CCN(CC(=O)NC(=O)NCc1ccccc1)Cc1nc2ccccc2c(=O)[nH]1`, the activity change, negative = inhibition is 5.98% (inactive). `C=C1CCN([C@H](C(=O)NCc2cc(OC)c(OC)c(OC)c2)C(C)C)S(=O)(=O)c2ccccc21`: the activity change, negative = inhibition is 9.82% (inactive). Next, `C=CCNC(=S)N/N=C/c1ccc(C)s1`: 0% (active); `Cc1ccsc1C(=O)NNC(=O)COc1ccc(Br)cc1`: -16.1% (inactive). With `CCOC(=O)c1c(-c2ccc(OC)cc2)oc2ccc(OCc3ccc(C(=O)OC)cc3)cc12` the figure was -6.67% (inactive). Turning to `CCOc1ccccc1CNC(=O)c1ccc2c(c1)nc1n2CCC(C)C1` (stereo not given), the activity change, negative = inhibition is 33.3% (inactive).

For the compound `Cc1ccc(Cl)cc1NC(=O)/C(C#N)=C\c1cn(Cc2ccc(F)cc2)c2ccccc12`, the activity change, negative = inhibition was -6.14% (inactive). Consider `C/C(=N/NC(=O)CC(=O)N/N=C(\C)c1ccc([N+](=O)[O-])cc1)c1ccc([N+](=O)[O-])cc1`, for which the activity change, negative = inhibition is -9.56% (inactive). Next, `O=C(CSc1nnc(CNC(=O)c2ccccc2)n1-c1ccc(F)cc1)Nc1ccccc1F`: -5.45% (inactive). With `COC(=O)c1ccc(CSc2nnc(NC(C)C)s2)cc1`, the activity change, negative = inhibition is -2.57% (inactive). Turning to `Cn1c(=O)c2sccc2n2c(CCC(=O)NCc3ccccc3Cl)nnc12`, the activity change, negative = inhibition was 9.44% (inactive). Next, `O=C(OCCN1CCOCC1)C1(c2ccccc2)CCCC1`: -35.5% (inactive). `COc1ccccc1CNc1nc2ccc(Cl)cc2n2cnnc12`: the activity change, negative = inhibition is 25.8% (inactive).

Take `CC(=O)/C(=N\Nc1ccc(Cl)cc1Cl)Sc1cccc2cccnc12`: the activity change, negative = inhibition was -103% (active). Regarding `COc1cc(NC(=O)c2noc3c2CSc2ccccc2-3)cc(OC)c1OC`, the activity change, negative = inhibition is 40.1% (inactive).

Consider `CCCCOC(=O)/C(C#N)=C/c1ccc(-c2cccc(C(F)(F)F)c2)o1`, for which the activity change, negative = inhibition was -3.64% (inactive).

Take `CCCCNC(=O)C1CCCN(c2nnc(C)c3c(C)n(-c4ccc(Cl)cc4)nc23)C1` (stereo not given): the activity change, negative = inhibition was -6.23% (inactive). As to `NS(=O)(=O)c1ccc(CCNC(=O)c2ccc(Cl)c(S(=O)(=O)N3CCCCCC3)c2)cc1`, the activity change, negative = inhibition was -69.2% (active).

In the case of `Cc1nn(-c2ccccc2)c(Cl)c1/C=N/NC(=O)c1nn(C)cc1[N+](=O)[O-]`, the activity change, negative = inhibition is -99% (active). Turning to `COc1ccc(C(=O)Nc2ccc3nc(N4CCCCC4)cc(C)c3c2)cc1OC`, the activity change, negative = inhibition is -31.4% (inactive) and -29.2% (inactive). Next, `COc1ccccc1NC(=O)CSc1oc(-c2ccco2)nc1S(=O)(=O)c1ccc(Br)cc1`: 12.2% (inactive). Next, `CCN1CCN(Cc2c(O)ccc3oc(C)c(C(=O)Nc4ccc(C)cc4C)c23)CC1`: -4.07% (inactive); `NC1=NC(=O)C(Cc2cccc(Cl)c2)S1` (stereo not given): 4.67% (inactive); `CCOC(=O)c1ccc(N2C(=O)c3n[nH]c(C)c3C2c2ccc(O)c(OC)c2)cc1` (stereo not given): -24.9% (inactive). For the compound `CCc1ccccc1NC(=O)c1ccc(F)c(S(=O)(=O)NC2CCCCCC2)c1`, the activity change, negative = inhibition was 27% (inactive). With `CCOc1ccc(NC(=O)c2c(NC(=O)Cc3ccccc3)sc3c2CCC(C)C3)cc1` (stereo not given) the figure was -34.6% (inactive); with `C/C(=N\NC(=O)c1ccoc1C)c1ccccc1O`, -91.4% (active). Take `CC(C)(C)OC(=O)C[C@@H]1C/C=C\C[C@@H](CC(=O)N[C@H](CO)Cc2ccccc2)C(=O)NC[C@@H](c2ccccc2)OC1=O`: the activity change, negative = inhibition was -6.88% (inactive).

For the compound `Cc1ccc(C)c(OCCC(=O)Nc2cccc(S(=O)(=O)N3CCCC3)c2)c1`, the activity change, negative = inhibition is -23.7% (inactive). As to `CCOc1ccccc1NC(=O)Cn1nnc(C(=O)NCc2cccs2)c1N`, the activity change, negative = inhibition was -78.3% (active).

Consider `Cc1ccc(N2CC(C(=O)Nc3cc(Cl)ccc3-n3cncn3)CC2=O)cc1` (stereo not given), for which the activity change, negative = inhibition is 4.52% (inactive). Next, `COc1ccc(CNC(=O)C2=Cc3cccc(OC)c3OC2)cc1OC`: -2.4% (inactive); `CCOc1ccc(C2CC(=O)c3c([nH]c(C(=O)OCc4ccccc4)c3C)C2)cc1` (stereo not given): -87.7% (active); `CN(C)C1=NC[C@H](Cc2ccccc2)N1CCc1ccc(F)cc1`: -5.86% (inactive). Regarding `COc1ccc(CNC(=O)CSc2nc3ccccc3nc2Cc2ccccc2)cc1`, the activity change, negative = inhibition was -15% (inactive). With `O=C(NC1CC(=O)N(c2ccccc2)C1)c1ccco1` (stereo not given) the figure was 43.8% (inactive). Next, `O=C(CCOc1ccccc1)N(Cc1cccnc1)c1nc2ccc(Cl)cc2s1`: -5.41% (inactive); `Cc1ccccc1NC(=O)c1ccc(COc2ccc3c(C)cc(=O)oc3c2)cc1`: 10.2% (inactive). With `Cc1ccc(OCC(=O)c2cc(C)n(Cc3ccco3)c2C)c([N+](=O)[O-])n1` the figure was -78.9% (active); with `CC(=O)N1CCCc2cc(S(=O)(=O)N3CCC(C(=O)NCc4ccc(F)cc4)CC3)ccc21`, 7.04% (inactive).

In the case of `CC(=O)Nc1ccc(NC(=O)c2cc3sccc3n2Cc2ccc(F)cc2)cc1`, the activity change, negative = inhibition was -10% (inactive). Next, `Cc1ccc(S(=O)(=O)N(CC(=O)Nc2ccc(Cl)cc2Cl)c2ccccc2C)cc1`: -21.6% (inactive); `O=C(CSc1nnc(-c2cccs2)n1Cc1ccccc1)N1CCc2ccccc2C1`: -10.6% (inactive). With `CC(C)Nc1nnc(SCC(=O)/C=C2\N(C)c3ccccc3C2(C)C)s1` the figure was -65.1% (active); with `CC(C)c1ccc(S(=O)(=O)N2CCN(C(=O)c3ccc(N4CCCC4)c([N+](=O)[O-])c3)CC2)cc1`, -16.3% (inactive). With `Cc1cccc(N2CCN(c3ccc(C(=O)O)cc3NC(=O)c3ccccc3F)CC2C)c1` (stereo not given) the figure was -4.85% (inactive). Consider `COc1ccc(Cl)cc1S(=O)(=O)N1CCC(c2ccncc2)CC1`, for which the activity change, negative = inhibition is -32.1% (inactive). Next, `CCOC(=O)CSC1=C(C#N)C(c2sccc2C)CC(=O)N1` (stereo not given): -85.4% (active); `CC(=O)c1ccc(NC(=O)CCNS(=O)(=O)c2cc(Br)cnc2N)cc1`: 31.8% (inactive); `Cc1ccc(CN2CCc3nc(N4CCN(C)CC4)ncc3C2)cc1`: -6.43% (inactive).
